Experimental findings from PubChem BioAssay (NCI) are described below.

Compounds without any hit were thinned out: in the full panel of roughly 83,000, 20% have a hit.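 Compound tested at a single concentration for 48 hours in 96-well plates; a percent growth value below 10 was scored as active.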 A number with no mark means an inactive call. The source made the active and inactive calls.

The test system of the first test is TK-10 renal. In words: NCI-60 one-dose screen, 48 h (100 = growth as untreated, 0 = no growth, -100 = all killed). To be noted: 10 µM unless noted.
For `O=C(CN1CCOCC1)Nc1ccc2ncnc(Nc3ccc(OCc4cccc(F)c4)c(Cl)c3)c2c1`, the growth was 37.8%.
On the same count and under the same terms, the value for `Clc1cc(Cl)cc(N2N=C(c3cccc(Nc4ccncc4)c3)CC2c2ccccc2)c1` (stereo unspecified) was 89.9%; that for `C[C@]12CCc3nc(Nc4cccc(O)c4)sc3C1=CC[C@@H]1[C@@H]2CC[C@]2(C)/C(=N\NC(N)=S)CC[C@@H]12` was 20.1%.
On the same count and under the same terms, to `Cc1c2c(cc[n+]1Cc1ccccc1)c1ccc(OCc3ccccc3)cc1n2Cc1ccccc1` belongs 11.8%; to `O=C(O)CNC(=O)CN1C(=O)c2ccccc2C1=O`, 104%.
Same read-out and setting: to `O=C(Nc1nc2ccc(C(=O)N3CCN(c4ccc(Cl)c(Cl)c4)CC3)cc2s1)c1ccc(NCCc2ccccc2)c([N+](=O)[O-])c1` belongs 113%; to `COc1ccccc1-c1c(-c2ccc(Cl)cc2)c2cc3c(cc2[nH]c1=O)OCCO3`, 86%; to `O=S(=O)(NCCNc1nccc(-c2c(-c3ccc(F)c(O)c3)nc3occn23)n1)c1ccccc1`, 121%.
As for `Clc1cc(Cl)cc(N2N=C(c3cccc(Nc4ccncc4)c3)CC2c2ccc(Br)cc2)c1` (stereo unspecified), the growth is 71.4%.
`Cn1c(COC(=O)NCCn2ccnc2)nc2c(N3CCOCC3)nc(-c3ccccc3)nc21`: the growth is -83.3% (active).
Take `Cc1c2c(cc[n+]1Cc1ccc(F)cc1)c1ccc(OCc3cccc(F)c3)cc1n2Cc1cccc(F)c1`: the growth was -27.8% (active).
Still for that read-out and setting: the value for `CCCOc1nc(SCCC)nc2c1cnn2-c1ccccc1` was 149%.
On the same count and under the same terms, the value for `Cc1ccc(/C=C/C(=O)c2ccc(N)cc2)c(C)c1` was 106%; that for `Cc1cc(C)c(C=O)c(C)c1` was 103%; that for `COc1ccc(-c2c(-c3ccccc3)noc2N)cc1OC` was 111%.
Turning to `O=C1c2cccnc2C(=O)c2nc3cc(N4CCN(C5CC5)CC4)ccc3nc21`, the growth was 0.122% (active).
The same measure, in the same setting: to `c1ccc(N2N=C(c3cccc(Nc4ccncc4)c3)CC2c2ccc3c(c2)OCO3)cc1` (stereo unspecified) belongs 63.1%.
The same measure, in the same setting: to `COc1cc(NCC(C)(O)CN(CC(C)C)CC(C)C)c2nc(C)ccc2c1` (stereo unspecified) belongs 119%; to `C[C@@H]1CN(Cc2ccc(/C=C/c3n[nH]c4ccc5nc(-c6cn[nH]c6C(F)(F)F)c6c(c5c34)CCCC6)cc2)C[C@H](C)O1`, 32.5%; to `CC1(C)CCCN1CCCN1c2ccccc2Sc2ccc(Cl)cc21`, 84.6%.
The same measure, in the same setting: to `CC1CCN(C(=O)OCc2nc3nc(Cl)nc(N4CCOCC4)c3[nH]2)CC1` belongs -91.8% (active); to `CC1(C)CN(c2cnc(C(=O)Nc3cc(F)cc4cccnc34)cn2)CCN1`, 79.3%; to `Cn1c(COC(=O)NCCN2CCOCC2)nc2c(N3CCOCC3)nc(-c3ccccc3)nc21`, -78.8% (active).

For the next test, the system named is ACHN renal. The test is described as above. The following applies: 10 µM unless noted.
As for `CCN(CC)CCCCCCNc1cc(OC)cc2cccnc12`, the growth was 99.6%.
On the same count and under the same terms, the value for `COc1ccccc1Nc1cc(O)c2c(=O)cc(-c3ccccc3)oc2c1` was 50.8%.
On the same count and under the same terms, the value for `COc1ccc(C(O)c2cc3c(N)c(C(=O)Nc4ccc(Cl)cc4)sc3nc2C)cc1` (stereo unspecified) was 35.6%; that for `COc1cc(NCC(O)CN(CC(C)C)CC(C)C)c2nc(C)ccc2c1` (stereo unspecified) was 89.4%.
Still for that read-out and setting: the value for `CCCCCCCCCCN=C(N)N=C(N)N` was 40.1%; that for `COc1ccc(C(O)c2cc3c(N)c(C(=O)Nc4cccc(Br)c4C)sc3nc2C)cc1` (stereo unspecified) was 29.1%; that for `CCCCCCCCCCCCCCCCCCOc1ccccc1N` was 97.8%.
Take `CC(=O)O[C@H]1CC[C@@]2(C)[C@@H](CC[C@@H]3[C@@H]2CC[C@@]2(C)[C@H]3CC[C@]2(O)C(C)=O)C1`: the growth is 88.6%.
In the case of `CCC1(CC)NC(=O)c2c(c3ccc(Cl)c(Cl)c3n2C)C1C#N` (stereo unspecified), the growth was 95.5%.
The same measure, in the same setting: to `COc1ccc(C2CC(c3cccc(Nc4ccncc4)c3)=NN2c2cc(Cl)cc(Cl)c2)cc1` (stereo unspecified) belongs 51.7%.
For `CC(=O)Nc1ccc(S(=O)(=O)NC2CCCCC2)cc1`, the growth is 91.7%.
With `Clc1ccc(N2N=C(c3cccc(Nc4ccncc4)c3)CC2c2ccccc2)cc1` (stereo unspecified), the growth is 94.9%.
The same measure, in the same setting: to `CN1C2CCC1CN(c1cnc(C(=O)Nc3cc(F)cc4cccnc34)cn1)C2` belongs 24.4%; to `C=Cc1cc[n+](CCCCCCCCCCCC)cc1`, 108%; to `CCCCCCCCCCCCCCCC(=O)OC[C@@]1(O)C[C@@]23CC[C@@H]4C(C)(C)[C@H](O)CC[C@@]4(C)[C@@H]2CC[C@H]1C3`, 108%.
Still for that read-out and setting: to `O=C(CN1CCOCC1)Nc1ccc2ncnc(Nc3ccc(OCc4cccc(F)c4)c(Cl)c3)c2c1` belongs 24.5%; to `Clc1cc(Cl)cc(N2N=C(c3cccc(Nc4ccncc4)c3)CC2c2ccccc2)c1` (stereo unspecified), 14.9%; to `C[C@]12CCc3nc(Nc4cccc(O)c4)sc3C1=CC[C@@H]1[C@@H]2CC[C@]2(C)/C(=N\NC(N)=S)CC[C@@H]12`, -54.1% (active).
Still for that read-out and setting: to `Cc1c2c(cc[n+]1Cc1ccccc1)c1ccc(OCc3ccccc3)cc1n2Cc1ccccc1` belongs 8.54% (active); to `O=C(O)CNC(=O)CN1C(=O)c2ccccc2C1=O`, 103%; to `O=C(Nc1nc2ccc(C(=O)N3CCN(c4ccc(Cl)c(Cl)c4)CC3)cc2s1)c1ccc(NCCc2ccccc2)c([N+](=O)[O-])c1`, 101%.
Turning to `COc1ccccc1-c1c(-c2ccc(Cl)cc2)c2cc3c(cc2[nH]c1=O)OCCO3`, the growth was 70.5%.
Still for that read-out and setting: the value for `O=S(=O)(NCCNc1nccc(-c2c(-c3ccc(F)c(O)c3)nc3occn23)n1)c1ccccc1` was 33.9%; that for `Clc1cc(Cl)cc(N2N=C(c3cccc(Nc4ccncc4)c3)CC2c2ccc(Br)cc2)c1` (stereo unspecified) was 46.3%; that for `Cn1c(COC(=O)NCCn2ccnc2)nc2c(N3CCOCC3)nc(-c3ccccc3)nc21` was -100% (active).
Take `Cc1c2c(cc[n+]1Cc1ccc(F)cc1)c1ccc(OCc3cccc(F)c3)cc1n2Cc1cccc(F)c1`: the growth is 32.2%.
The same measure, in the same setting: to `CCCOc1nc(SCCC)nc2c1cnn2-c1ccccc1` belongs 111%; to `Cc1ccc(/C=C/C(=O)c2ccc(N)cc2)c(C)c1`, 39.3%.
Same read-out and setting: to `Cc1cc(C)c(C=O)c(C)c1` belongs 108%; to `COc1ccc(-c2c(-c3ccccc3)noc2N)cc1OC`, 133%.
Still for that read-out and setting: the value for `O=C1c2cccnc2C(=O)c2nc3cc(N4CCN(C5CC5)CC4)ccc3nc21` was -35.1% (active).
On to `c1ccc(N2N=C(c3cccc(Nc4ccncc4)c3)CC2c2ccc3c(c2)OCO3)cc1` (stereo unspecified), for which the growth is 28.7%.
Same read-out and setting: to `COc1cc(NCC(C)(O)CN(CC(C)C)CC(C)C)c2nc(C)ccc2c1` (stereo unspecified) belongs 79%; to `C[C@@H]1CN(Cc2ccc(/C=C/c3n[nH]c4ccc5nc(-c6cn[nH]c6C(F)(F)F)c6c(c5c34)CCCC6)cc2)C[C@H](C)O1`, 10.8%; to `CC1(C)CCCN1CCCN1c2ccccc2Sc2ccc(Cl)cc21`, 61.8%.
As to `CC1CCN(C(=O)OCc2nc3nc(Cl)nc(N4CCOCC4)c3[nH]2)CC1`, the growth is -100% (active).
On to `CC1(C)CN(c2cnc(C(=O)Nc3cc(F)cc4cccnc34)cn2)CCN1`, for which the growth was 31.3%.
The same measure, in the same setting: the value for `Cn1c(COC(=O)NCCN2CCOCC2)nc2c(N3CCOCC3)nc(-c3ccccc3)nc21` was -100% (active).
